Among the data in PubChem BioAssay (EPA / NIEHS) are AC50 and outcome values, retold here.

Calls of active or inactive are those of the source. Rule for the calls: active = hit-call score of the fitted dose curve at least 0.9, where 1 is the maximum; inactive = score below 0.9.

What all share (settings): mRNA level, 48 h; actives raise or lower the signal
Read-out in experiment [1]: Early growth response protein 1 (EGR1) transcription factor, EGR1 (gene 1958)
Nature of the experiment: LTEA_HepaRG_EGR1: Life Technologies and Expression Analysis (LTEA) Assay for Early growth response protein 1 (EGR1) transcription factor using HepaRG (AID 2283490). In outline: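 Read-out is EGR1 mRNA level by qRT-PCR, normalized to three housekeeping genes and analysed for gain or loss of signal against 0.5% DMSO. Source cells: human HepaRG, treated 48 h at up to 100 uM in half-log dilutions.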

Read-out in experiment [2]: Ezrin (EZR), EZR (gene 7430)
Nature of the experiment: LTEA_HepaRG_EZR: Life Technologies and Expression Analysis (LTEA) Assay for Ezrin (EZR) using HepaRG (AID 2283491). In outline: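 HepaRG, 48 h chemical exposure, 8-pt half-log series from 100 uM, 0.5% DMSO vehicle, duplicates. Read-out: EZR mRNA by TaqMan qRT-PCR (Fluidigm array), housekeeping-normalized; bidirectional curve fit vs DMSO baseline.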

Read-out in experiment [3]: Cytochrome P450 3A7 (Homo sapiens) (UniProt P24462)
Nature of the experiment: LTEA_HepaRG_CYP3A7: Life Technologies and Expression Analysis (LTEA) Assay for CYP3A7 using HepaRG (AID 2283492). In outline: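 Differentiated HepaRG cells in serum-free induction medium exposed 48 h in duplicate to 8-point half-log series from 100 uM top in 0.5% DMSO. CYP3A7 mRNA by qRT-PCR, normalized to ACTB/GAPDH/POLR2A, bidirectional fit versus DMSO.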

Read-out in a further experiment: CYP3A5 (gene 1577)
Nature of the experiment: LTEA_HepaRG_CYP3A5: Life Technologies and Expression Analysis (LTEA) Assay for CYP3A5 using HepaRG (AID 2283493). In outline: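 HepaRG plated 48 h, switched to serum-free induction medium, chemicals added 48 h (max 100 uM, half-log, 0.5% DMSO). RNA isolated; CYP3A5 by TaqMan qRT-PCR. Gain/loss vs DMSO.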

Read-out in experiment [4]: Fatty Acid-Binding Protein 1 (FABP1), FABP1 (gene 2168)
The experiment is described as follows: LTEA_HepaRG_FABP1: Life Technologies and Expression Analysis (LTEA) Assay for Fatty Acid-Binding Protein 1 (FABP1) using HepaRG (AID 2283494). The method in brief:
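HepaRG, 48 h post-plating switched to serum-free induction medium, then dosed 48 h (duplicate, 8 pts, ≤100 uM, 0.5% DMSO). RNA → Fluidigm TaqMan qRT-PCR, FABP1 normed to ACTB/GAPDH/POLR2A. Bidirectional curve fit vs DMSO.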

Read-out in experiment [5]: Cytochrome P450 4A22 (Homo sapiens) (UniProt Q5TCH4)
The experiment is described as follows: LTEA_HepaRG_CYP4A22: Life Technologies and Expression Analysis (LTEA) Assay for Cytochrome P450 4A22 (CYP4A22) using HepaRG (AID 2283495). In outline: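 Differentiated HepaRG cells in serum-free induction medium exposed 48 h in duplicate to eight half-log concentrations up to 100 uM in 0.5% DMSO. CYP4A22 mRNA quantified by TaqMan qRT-PCR, normalized to ACTB, GAPDH and POLR2A; bidirectional fit versus DMSO.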

Read-out in experiment [6]: Cytochrome P450 7A1 (Homo sapiens) (UniProt P22680)
Nature of the experiment: LTEA_HepaRG_CYP7A1: Life Technologies and Expression Analysis (LTEA) Assay for Cytochrome P450 7A1 (CYP7A1) using HepaRG (AID 2283496). In outline:
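HepaRG cells plated 48 h, then switched to serum-free induction medium and exposed in duplicate for 48 h to 8-point half-log series from 100 uM in 0.5% DMSO. CYP7A1 mRNA by qRT-PCR (TaqMan), normalized to ACTB/GAPDH/POLR2A; bidirectional fit versus DMSO.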

Read-out in experiment [7]: Glutathione S-Transferase (GSTA2), GSTA2 (gene 2939)
Nature of the experiment: LTEA_HepaRG_GSTA2: Life Technologies and Expression Analysis (LTEA) Assay for Glutathione S-Transferase (GSTA2) using HepaRG (AID 2283497). In outline:
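HepaRG, 48 h dosing, 8-pt half-log CRC from 100 uM, 0.5% DMSO vehicle, n=2; RNA → Fluidigm TaqMan qRT-PCR; GSTA2 vs ACTB/GAPDH/POLR2A; gain/loss fit vs DMSO.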

Read-out in experiment [8]: Glutamate-cysteine ligase catalytic (GCLC), GCLC (gene 2729)
The experiment is described as follows: LTEA_HepaRG_GCLC: Life Technologies and Expression Analysis (LTEA) Assay for Glutamate-cysteine ligase catalytic (GCLC) using HepaRG (AID 2283498). In outline: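 Read-out is GCLC transcript level by Fluidigm-based TaqMan qRT-PCR, normalized to three housekeeping genes and fitted in both directions relative to 0.5% DMSO. Human HepaRG cells received chemicals for 48 h, up to 100 uM.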

Read-out in experiment [9]: growth arrest and DNA damage 45 (GADD45G), GADD45G (gene 10912)
The experiment is described as follows: LTEA_HepaRG_GADD45G: Life Technologies and Expression Analysis (LTEA) Assay for growth arrest and DNA damage 45 (GADD45G) using HepaRG (AID 2283499). In outline:
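Differentiated human HepaRG cells, 48 h post-plating, exposed 48 h in serum-free induction medium to 8 half-log concentrations (top 100 uM, 0.5% DMSO) in duplicate. GADD45G mRNA measured by Fluidigm TaqMan qRT-PCR, normalized to ACTB, GAPDH, POLR2A; bidirectional fit versus DMSO.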

Read-out in experiment [10]: Glutamate-cysteine ligase regulatory (GCLM), GCLM (gene 2730)
Nature of the experiment: LTEA_HepaRG_GCLM: Life Technologies and Expression Analysis (LTEA) Assay for Glutamate-cysteine ligase regulatory (GCLM) using HepaRG (AID 2283500). The method in brief: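 Cells were plated, cultured 48 h, switched to serum-free induction medium, then dosed in duplicate for 48 h at eight half-log concentrations up to 100 uM. RNA was then profiled by qRT-PCR; gain or loss versus DMSO was fitted.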

Read-out in experiment [11]: Glutathione S-transferase M3 (GSTM3), GSTM3 (gene 2947)
Nature of the experiment: LTEA_HepaRG_GSTM3: Life Technologies and Expression Analysis (LTEA) Assay for Glutathione S-transferase M3 (GSTM3) using HepaRG (AID 2283501). In outline:
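Differentiated human HepaRG cells were exposed in duplicate for 48 h in serum-free induction medium, 8 points from 100 uM top in half-log steps, 0.5% DMSO. GSTM3 mRNA was measured by TaqMan qRT-PCR, normalized to ACTB, GAPDH and POLR2A; bidirectional fit versus DMSO.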

Read-out in experiment [12]: Hypoxia-inducible factor 1-alpha (Homo sapiens) (UniProt Q16665)
Nature of the experiment: LTEA_HepaRG_HIF1A: Life Technologies and Expression Analysis (LTEA) Assay for Hypoxia-inducible factor 1 (HIF1A) Trancription factor using HepaRG (AID 2283503). In outline:
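Differentiated HepaRG cells in serum-free induction medium exposed 48 h, in duplicate, to 8-point half-log series from 100 uM in 0.5% DMSO. HIF1A mRNA measured by TaqMan qRT-PCR, normalized to ACTB/GAPDH/POLR2A, fitted bidirectionally versus DMSO.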

Read-out in experiment [13]: 3-Hydroxy-3-Methylglutaryl-CoA Synthase 2 (HMGCS2), HMGCS2 (gene 3158)
The experiment is described as follows: LTEA_HepaRG_HMGCS2: Life Technologies and Expression Analysis (LTEA) Assay for 3-Hydroxy-3-Methylglutaryl-CoA Synthase 2 (HMGCS2) using HepaRG (AID 2283504). In outline: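 Human HepaRG cells in serum-free induction medium were exposed in duplicate for 48 h to 8-point half-log series from 100 uM top in 0.5% DMSO. HMGCS2 mRNA measured by TaqMan qRT-PCR, normalised to ACTB, GAPDH, POLR2A; bidirectional fit versus DMSO.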

Read-out in another experiment: HGF (gene 3082)
The experiment is described as follows: LTEA_HepaRG_HGF: Life Technologies and Expression Analysis (LTEA) Assay for Hepatocyte Growth Facto (HGF) using HepaRG (AID 2283505). The method in brief: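 Differentiated HepaRG cells in serum-free induction medium exposed 48 h in duplicate, 8 half-log concentrations from 100 uM in 0.5% DMSO. HGF mRNA by qRT-PCR, normalised to ACTB, GAPDH, POLR2A; bidirectional fitting.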

Read-out in experiment [14]: Insulin Like Growth Factor 1 (IGF1), IGF1 (gene 3479)
The experiment is described as follows: LTEA_HepaRG_IGF1: Life Technologies and Expression Analysis (LTEA) Assay for Insulin Like Growth Factor 1 (IGF1) using HepaRG (AID 2283506). The method in brief:
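HepaRG, plated 48 h, then switched to serum-free induction media; test chemical 8-pt half-log from 100 uM (0.5% DMSO), duplicate, 48 h. Lysis in RLT, TaqMan qRT-PCR, norm. ACTB/GAPDH/POLR2A. Bidirectional fit vs DMSO.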

Read-out in experiment [15]: Intercellular Adhesion Molecule 1 (ICAM1), ICAM1 (gene 3383)
The experiment is described as follows: LTEA_HepaRG_ICAM1: Life Technologies and Expression Analysis (LTEA) Assay for Intercellular Adhesion Molecule 1 (ICAM1) using HepaRG (AID 2283507). The method in brief:
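Differentiated human HepaRG cells in serum-free induction medium exposed 48 h in duplicate to 8 half-log concentrations (top 100 uM, 0.5% DMSO). ICAM1 mRNA quantified by TaqMan qRT-PCR, normalized to ACTB, GAPDH and POLR2A; bidirectional fitting versus DMSO.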

Read-out in experiment [16]: Insulin-like growth factor-binding protein 1 (IGFBP1), IGFBP1 (gene 3484)
Nature of the experiment: LTEA_HepaRG_IGFBP1: Life Technologies and Expression Analysis (LTEA) Assay for Insulin-like growth factor-binding protein 1 (IGFBP1) using HepaRG (AID 2283508). The method in brief:
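HepaRG cells, plated 48 h then switched to serum-free induction medium, exposed in duplicate for 48 h to 8-point half-log series from 100 uM in 0.5% DMSO. mRNA measured by qRT-PCR, normalized to ACTB/GAPDH/POLR2A; bidirectional fit versus DMSO.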

Read-out in experiment [17]: Interleukin 6 (IL6), IL6 (gene 3569)
Nature of the experiment: LTEA_HepaRG_IL6: Life Technologies and Expression Analysis (LTEA) Assay for Interleukin 6 (IL6) using HepaRG (AID 2283509). The method in brief:
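HepaRG, ~100,000 cells/well, 48 h pre-culture; serum-free induction medium; cmpd 8-pt half-log from 100 uM, 0.5% DMSO, duplicate, 48 h. Lysis in RLT, TaqMan qRT-PCR; gain or loss vs DMSO.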

Chain of Hypoxia-inducible factor 1-alpha (Homo sapiens) (Q16665 whole entry, looked up): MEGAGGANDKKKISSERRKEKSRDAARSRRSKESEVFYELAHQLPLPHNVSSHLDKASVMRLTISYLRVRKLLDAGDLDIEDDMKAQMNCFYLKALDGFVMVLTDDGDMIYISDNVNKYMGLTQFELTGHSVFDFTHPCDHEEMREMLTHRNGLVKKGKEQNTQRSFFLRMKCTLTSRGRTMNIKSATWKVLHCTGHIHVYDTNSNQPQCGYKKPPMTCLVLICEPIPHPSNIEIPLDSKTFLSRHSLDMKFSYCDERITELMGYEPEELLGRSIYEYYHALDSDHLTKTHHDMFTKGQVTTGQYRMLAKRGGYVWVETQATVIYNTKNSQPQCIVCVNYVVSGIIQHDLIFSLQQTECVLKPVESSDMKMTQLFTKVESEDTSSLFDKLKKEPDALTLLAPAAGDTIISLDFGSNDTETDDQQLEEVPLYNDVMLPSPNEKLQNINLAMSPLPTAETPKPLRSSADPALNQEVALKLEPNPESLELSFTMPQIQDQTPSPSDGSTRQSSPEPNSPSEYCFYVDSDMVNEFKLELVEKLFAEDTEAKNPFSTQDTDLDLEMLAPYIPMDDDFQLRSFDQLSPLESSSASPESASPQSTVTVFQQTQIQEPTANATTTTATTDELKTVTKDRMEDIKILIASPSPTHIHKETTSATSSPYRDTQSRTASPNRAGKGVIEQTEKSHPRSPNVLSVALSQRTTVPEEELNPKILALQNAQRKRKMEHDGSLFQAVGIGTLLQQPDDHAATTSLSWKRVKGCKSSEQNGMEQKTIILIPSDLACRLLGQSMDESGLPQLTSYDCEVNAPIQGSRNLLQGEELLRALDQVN
Chain of Cytochrome P450 3A7 (Homo sapiens) (P24462 whole entry, looked up): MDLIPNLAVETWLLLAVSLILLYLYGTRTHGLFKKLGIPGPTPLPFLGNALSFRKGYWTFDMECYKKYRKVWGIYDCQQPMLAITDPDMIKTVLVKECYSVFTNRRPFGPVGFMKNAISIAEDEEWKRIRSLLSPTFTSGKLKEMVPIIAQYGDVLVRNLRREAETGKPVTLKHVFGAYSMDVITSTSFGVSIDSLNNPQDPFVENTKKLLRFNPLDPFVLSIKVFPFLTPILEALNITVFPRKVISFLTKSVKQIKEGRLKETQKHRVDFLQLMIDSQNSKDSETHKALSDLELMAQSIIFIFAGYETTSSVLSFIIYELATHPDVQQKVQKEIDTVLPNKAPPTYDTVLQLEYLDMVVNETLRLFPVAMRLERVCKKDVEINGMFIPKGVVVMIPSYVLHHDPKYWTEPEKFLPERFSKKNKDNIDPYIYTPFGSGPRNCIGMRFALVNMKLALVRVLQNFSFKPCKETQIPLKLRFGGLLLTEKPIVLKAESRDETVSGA

Usually AC50 stands for the concentration giving half of the maximal activity seen. Consider `CO/N=C(/C1=NOCCO1)c1ccccc1Oc1ncnc(Oc2ccccc2Cl)c1F`, for which the AC50 was 12.7 µM (active) in [1]; 973 nM (active) in experiment [2]; 12.4 µM (active) in experiment [3]; 23.3 µM (active) with CYP3A5 (gene 1577); 19.8 µM (active) in [4]; 20.5 µM (active) in experiment [5]. Also, the AC50 in [6] was 24 µM (active); in experiment [7] it was 28.4 µM (active); in experiment [9], 18.4 µM (active); in experiment [10], 19.5 µM (active); in experiment [13], 21.9 µM (active); in [14] it was 10.6 µM (active). The AC50 in experiment [15] is 29.4 µM (active); in experiment [16] it was 20.3 µM (active); in [17], 28.4 µM (active). Moreover, the result (in experiment [8]; in experiment [11]; in experiment [12]; with HGF (gene 3082)) was inactive.
As to `CC1(C)CCC(=Cc2ccc(Cl)cc2)C1(O)Cn1cncn1` (stereo unspecified), the outcome (in experiment [1]; in experiment [2]; in the experiment with CYP3A5 (gene 1577); in experiment [7]; in [8]; in experiment [9]) was inactive. Besides, the compound was called inactive (in experiment [10]; in experiment [11]; in [12]; in experiment [13]; in the experiment with HGF (gene 3082); in [15]). Also, the outcome in [16] and in experiment [17] was inactive. Moreover, the AC50 was 4.41 µM (active) in experiment [4], 14.6 µM (active) in experiment [5], 4.96 µM (active) in experiment [6] and 25 µM (active) in [14].
`C=CCOC(=O)C(C)(C)OC(=O)c1cc(-n2c(=O)cc(C(F)(F)F)n(C)c2=O)ccc1Cl`: the result (in experiment [1]; in [2]; with CYP3A5 (gene 1577); in [4]; in experiment [5]; in experiment [6]) was inactive. Also, the compound was called inactive in [7], in [8], in experiment [9], in experiment [10], in [11] and in experiment [12]. Also, the outcome (in experiment [13]; with HGF (gene 3082); in [14]; in [15]; in experiment [16]; in experiment [17]) was inactive. In addition, the AC50 in [3] is 11 µM (active).
